Experimental data from the supplement of paper PMC3545927.
The other results are listed elsewhere or left out. The hit rate among all sequences tested is not known here.

Molecular target: furin, P09958
Experiment: furin cleavage Z-score vs untreated control; higher = more cleavage, active = 3.5 or more, inactive = 1 or less, 8 variable residues between constant flanks
How it was run: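 Reactions of 0.01 ml ran for 7.5, 15 or 30 min in 50 mM HEPES pH 7.5 with CaCl2 and NaCl, at 1:10 enzyme:substrate. In them, purified furin acted on bead-held 8-mer peptides fused to a cDNA oligonucleotide. The cleavage Z-score was obtained by lowess-adjusting log sequencing counts of released DNA against furin-free reactions and scaling by median absolute deviation.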

Sequence of furin, P09958 (P09958 whole entry): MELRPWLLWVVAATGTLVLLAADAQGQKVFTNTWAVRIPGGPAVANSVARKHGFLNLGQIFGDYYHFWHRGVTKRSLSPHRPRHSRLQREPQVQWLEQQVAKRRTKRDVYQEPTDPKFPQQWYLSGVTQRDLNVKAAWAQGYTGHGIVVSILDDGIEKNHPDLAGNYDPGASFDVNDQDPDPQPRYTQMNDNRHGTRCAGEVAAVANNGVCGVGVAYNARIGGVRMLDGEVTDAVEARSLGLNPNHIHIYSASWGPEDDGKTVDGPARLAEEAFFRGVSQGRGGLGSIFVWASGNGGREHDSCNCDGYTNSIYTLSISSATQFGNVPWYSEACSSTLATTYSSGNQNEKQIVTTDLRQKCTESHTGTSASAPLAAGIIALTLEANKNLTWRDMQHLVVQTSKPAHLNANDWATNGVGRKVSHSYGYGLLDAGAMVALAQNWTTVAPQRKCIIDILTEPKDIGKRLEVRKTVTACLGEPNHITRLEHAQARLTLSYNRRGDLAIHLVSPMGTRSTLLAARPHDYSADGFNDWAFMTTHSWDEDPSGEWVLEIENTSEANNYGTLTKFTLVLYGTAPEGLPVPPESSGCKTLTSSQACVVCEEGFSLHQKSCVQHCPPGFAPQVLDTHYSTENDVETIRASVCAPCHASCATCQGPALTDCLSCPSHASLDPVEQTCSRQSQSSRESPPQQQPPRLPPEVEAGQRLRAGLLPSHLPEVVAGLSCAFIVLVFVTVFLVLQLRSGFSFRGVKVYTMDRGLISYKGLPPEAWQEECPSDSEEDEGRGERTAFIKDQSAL

Row | Sequence | furin cleavage Z-score (7.5 min) | furin cleavage Z-score (15 min) | furin cleavage Z-score (30 min)
1 | CAVAKAVDFIAGNASASA [HC755] | -0.603 (inactive) | -0.471 (inactive) | -1.43 (inactive)
2 | CALRKRLLRDAGNASASA [FS-686] | 9.49 (active) | 11.5 (active) | 8.89 (active)
3 | CALRKRLTPLAGNASASA [FS-1883] | -1.32 (inactive) | -0.87 (inactive) | 0.456 (inactive)
4 | CARASRDVAQAGNASASA [FS-1686] | 3.28 | 3.03 | 3.8 (active)
5 | CARRVRSRTHAGNASASA [FS-3071] | 0.143 (inactive) | 0.522 (inactive) | 1.9
6 | CARMKRKVGAAGNASASA [FS-1752] | 2.2 | 4.54 (active) | 4.95 (active)
7 | CARRVRSVILAGNASASA [FS-2301] | -0.109 (inactive) | -0.0349 (inactive) | 1.3
8 | CARALRNVWQAGNASASA [FS-1682] | -1.32 (inactive) | 1.58 | 0.167 (inactive)
9 | CARASRDSSEAGNASASA [FS-2892] | -0.582 (inactive) | 0.0813 (inactive) | -0.0253 (inactive)
10 | CARRVRSAEEAGNASASA [FS-2376] | 7.77 (active) | 9.29 (active) | 6.7 (active)
11 | CARQPRLVGAAGNASASA [FS-2171] | -0.691 (inactive) | -0.656 (inactive) | -0.39 (inactive)
12 | CAKCTTPCSGAGNASASA [HC1954] | -0.367 (inactive) | 0.0622 (inactive) | 0.776 (inactive)
13 | CAEVVTSTWKAGNASASA [HC2254] | -0.33 (inactive) | -0.194 (inactive) | 1.09
14 | CAGVCCSMSYAGNASASA [HC1996] | -0.333 (inactive) | -0.0583 (inactive) | 0.735 (inactive)
15 | CAQMYTNVDQAGNASASA [HC710] | 0.349 (inactive) | -0.937 (inactive) | 0.488 (inactive)
16 | CARRKRAKVEAGNASASA [FS-3051] | 2.74 | 5.28 (active) | 7.03 (active)
17 | CALRKRSVDQAGNASASA [FS-1884] | 6.21 (active) | 7.15 (active) | 6.93 (active)
18 | CARRKRAVNPAGNASASA [FS-2294] | 5.19 (active) | 3.83 (active) | 4.64 (active)
19 | CARRMRRAGQAGNASASA [FS-2178] | 3.82 (active) | 5.28 (active) | 6.43 (active)
20 | CANWTRGERCAGNASASA [HC483] | 0.47 (inactive) | 1.14 | 0.279 (inactive)
21 | CAFVVTSTWVAGNASASA [HC2147] | 0.62 (inactive) | 0.171 (inactive) | -0.5 (inactive)
22 | CAGENLYFQGAGNASASA [TV2] | -1.7 (inactive) | -0.261 (inactive) | -0.768 (inactive)

Row | Sequence | furin cleavage Z-score (7.5 min) | furin cleavage Z-score (15 min) | furin cleavage Z-score (30 min)
23 | CAVVCCHMSYAGNASASA [HC109] | 1.01 | -0.749 (inactive) | 0.554 (inactive)
24 | CAGAYMSKAHAGNASASA [HC793] | -0.996 (inactive) | -1.61 (inactive) | -0.903 (inactive)
25 | CASTPCSHHLAGNASASA [HC2535] | 0.275 (inactive) | 0.419 (inactive) | -0.167 (inactive)
26 | CARMKRSRCPAGNASASA [FS-2721] | 5.18 (active) | 7.21 (active) | 5.91 (active)
27 | CARRKRYRNFAGNASASA [FS-1836] | 1.23 | 0.582 (inactive) | 2.95
28 | CARRKRKEKQAGNASASA [FS-3231] | -1.72 (inactive) | -1.54 (inactive) | 0.219 (inactive)
29 | CAREDRFFCPAGNASASA [FS-2001] | -0.0818 (inactive) | 0.295 (inactive) | -0.529 (inactive)
30 | CARRKRSRKPAGNASASA [FS-1835] | 6.72 (active) | 6.37 (active) | 6.82 (active)
31 | CARRKKARGPAGNASASA [FS-2776] | 0.453 (inactive) | -0.0472 (inactive) | -0.48 (inactive)
32 | CARRKRSVAQAGNASASA [FS-1919] | 4.44 (active) | 4.31 (active) | 4.11 (active)
33 | CARMKRFRVDAGNASASA [FS-2719] | -0.757 (inactive) | 0.996 (inactive) | 1.75
34 | CATPCTCGSSAGNASASA [HC721] | -1.49 (inactive) | -2.13 (inactive) | -1.32 (inactive)
35 | CAEECSQHLPAGNASASA [HC1015] | 0.447 (inactive) | 0.0813 (inactive) | -0.935 (inactive)
36 | CATTTCSGSWAGNASASA [HC1878] | -0.962 (inactive) | 0.367 (inactive) | -0.313 (inactive)
37 | CALRAYMNTPAGNASASA [HC930] | 0.0194 (inactive) | -1.18 (inactive) | 0.0807 (inactive)
38 | CALRARKNRSAGNASASA [FS-942] | 8.1 (active) | 8.12 (active) | 6.93 (active)
39 | CAEEIRVNRSAGNASASA [FS-229] | 2.33 | 0.724 (inactive) | 1.69
40 | CAPRARSRRSAGNASASA [FS-1053] | 9.77 (active) | 10.8 (active) | 8.95 (active)
41 | CAPRAAERRSAGNASASA [FS-74] | -1.2 (inactive) | -1.99 (inactive) | -1.56 (inactive)
42 | CAPRARKNRSAGNASASA [FS-949] | 12.3 (active) | 12.6 (active) | 8.81 (active)
43 | CATTTRKNRSAGNASASA [FS-1498] | 8.64 (active) | 11 (active) | 7.73 (active)
